From the supplement of paper PMC12645437, “Orthogonal IMiD-Degron Pairs Induce Selective Protein Degradation in Cells” (ACS Chemical Biology, 2025)
Over roughly 8,300 sequences, “log2 fold change of degron read counts, EGFP-low vs EGFP+ sorted cells (limma voom), compound-induced degradation” has its median near -1.1; the highest 2% begin near 3.2. This excerpt belongs to a sample that is enriched for the highest values.

T1: CRBN, Q96SW2
T1 chain: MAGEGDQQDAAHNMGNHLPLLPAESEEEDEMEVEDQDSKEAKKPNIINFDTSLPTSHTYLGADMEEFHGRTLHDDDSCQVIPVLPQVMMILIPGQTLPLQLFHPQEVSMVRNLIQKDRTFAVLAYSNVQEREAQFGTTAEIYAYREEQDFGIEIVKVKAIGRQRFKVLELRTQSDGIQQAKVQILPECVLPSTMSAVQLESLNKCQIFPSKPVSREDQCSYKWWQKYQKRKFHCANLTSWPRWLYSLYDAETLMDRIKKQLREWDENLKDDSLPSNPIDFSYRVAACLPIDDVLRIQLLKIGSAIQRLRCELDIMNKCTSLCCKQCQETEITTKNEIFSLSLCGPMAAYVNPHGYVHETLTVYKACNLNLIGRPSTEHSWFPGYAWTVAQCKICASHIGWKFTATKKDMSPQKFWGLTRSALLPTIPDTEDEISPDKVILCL


Molecular target: T1, CRBN, Q96SW2
Assay: log2 fold change of degron read counts, EGFP-low vs EGFP+ sorted cells (limma voom), compound-induced degradation; higher = more compound-induced degradation of the degron-EGFP fusion; degrons are variants of IKZF1/3 zinc finger 2; compound dose not given here
Settings: Jurkat, 18 h
[1] = compound: compound 19 (5-tert-butyl-thalidomide)
[2] = compound: compound 22 (5-morpholino-thalidomide)
[3] = compound: compound 33 (diphenyl IMiD analogue)
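Further: pooled lentiviral library of zinc finger degron-EGFP fusions in mCherry-positive Jurkat cells, FACS-sorted after compound exposure, with degron abundance counted by next-generation sequencing.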

Row | Sequence | log2 fold change of degron read counts [1] | log2 fold change of degron read counts [2] | log2 fold change of degron read counts [3] | log2 fold change of degron read counts (compound: thalidomide)
1 | FACDQCGAYFTQKGNLLRHIKL [46F_47A_49D_50Q_52G_53A_54Y_55F_67L_, Q9UKT9] | -1.75 | -2.34 | -1.85 | -2.43
2 | FLCSVCGHQFTQKGNLLRHIKL [46F_47L_49S_50V_52G_53H_54Q_55F_67L_, Q9UKT9] | -2.83 | -2.7 | -2.54 | -2.76
3 | FKCDQCGACFTQKGNLLRHIKL [46F_47K_49D_50Q_52G_53A_54C_55F_67L_, Q9UKT9] | -2.75 | -3.31 | -3.66 | -3.24
4 | FLCPQCGAIFTQKGNLLRHIKL [46F_47L_49P_50Q_52G_53A_54I_55F_67L_, Q9UKT9] | -1.63 | -1.54 | -0.716 | -0.881
5 | FKCDICGASFTQKGNLLRHIKL [46F_47K_49D_50I_52G_53A_54S_55F_67L_, Q9UKT9] | -0.288 | -2.66 | -3.19 | -1.69
6 | FACDVCGAQFTQKGNLLRHIKL [46F_47A_49D_50V_52G_53A_54Q_55F_67L_, Q9UKT9] | 1.75 | -0.392 | -1.04 | -1.67
7 | FACEICGAVFTQKGNLLRHIKL [46F_47A_49E_50I_52G_53A_54V_55F_67L_, Q9UKT9] | 3.29 | 2.39 | 1.27 | 0.606
8 | FSCEICGAVFTQKGNLLRHIKL [46F_47S_49E_50I_52G_53A_54V_55F_67L_, Q9UKT9] | 2.73 | 1.89 | 2.49 | 1.44
9 | FHCEICGAVFTQKGNLLRHIKL [46F_47H_49E_50I_52G_53A_54V_55F_67L_, Q9UKT9] | 1.69 | 1.65 | 1.31 | 0.109
10 | FCCEICGAVFTQKGNLLRHIKL [46F_47C_49E_50I_52G_53A_54V_55F_67L_, Q9UKT9] | 1.77 | 1.91 | 2.47 | 2.16
11 | FMCEICGAVFTQKGNLLRHIKL [46F_47M_49E_50I_52G_53A_54V_55F_67L_, Q9UKT9] | -1.1 | -0.16 | 2.5 | 1.37
12 | FTCEICGAVFTQKGNLLRHIKL [46F_47T_49E_50I_52G_53A_54V_55F_67L_, Q9UKT9] | 0.417 | 1.97 | 2.08 | 2.64
13 | FFCEICGAVFTQKGNLLRHIKL [46F_47F_49E_50I_52G_53A_54V_55F_67L_, Q9UKT9] | 3.46 | 3.76 | 2.2 | 1.64
14 | FGCEICGAVFTQKGNLLRHIKL [46F_47G_49E_50I_52G_53A_54V_55F_67L_, Q9UKT9] | 2.88 | 2.6 | 2.14 | 1.13
15 | FECEICGAVFTQKGNLLRHIKL [46F_47E_49E_50I_52G_53A_54V_55F_67L_, Q9UKT9] | -0.462 | -0.764 | 1.98 | 2.39
16 | FWCEICGAVFTQKGNLLRHIKL [46F_47W_49E_50I_52G_53A_54V_55F_67L_, Q9UKT9] | 3.33 | 3.51 | 2.5 | 0.916
17 | FNCEICGAVFTQKGNLLRHIKL [46F_47N_49E_50I_52G_53A_54V_55F_67L_, Q9UKT9] | 1.15 | -0.231 | 0.00137 | -0.335
18 | FYCEICGAVFTQKGNLLRHIKL [46F_47Y_49E_50I_52G_53A_54V_55F_67L_, Q9UKT9] | 3.66 | 3.6 | 2.79 | 1.07
